Pf growth 96h: inhibits malaria parasite growth, 96 h; P. falciparum luciferase reporter growth, 96 h; 320,000 compounds, 6.9% hits; Potency, µM (series often up to 28.7 µM), inactives show at the top dose activity change, negative = inhibition, usual class: inhibitors; AID 504834; note: potency is the fitted concentration of half-maximal effect; % is set by controls: 0 for no effect and ±100 for the full control effect
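P. falciparum expressing integrated firefly luciferase, in erythrocytes at 2% hematocrit, 0.05% parasitemia, incubated with compounds 96 h at 37 C, 5% CO2. Growth inhibition read as loss of luminescence; two-generation exposure targets delayed-death apicoplast inhibitors.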
Pf growth 48h: inhibits P. falciparum growth in the first generation, 48 h; 310,000 compounds, 5.9% hits; Potency, µM (top dose mostly 28.7 µM), for the others: at the highest dose activity change, negative = inhibition, usual class: inhibitors; P. falciparum luciferase growth in erythrocytes, 48 h; note: potency is the fitted concentration of half-maximal effect; % is set by controls: 0 for no effect and ±100 for the full control effect
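Growth was read as firefly luciferase luminescence after a 48 h, 37 C, 5% CO2 exposure of compounds to reporter-bearing P. falciparum cultures (0.1% parasitemia, 2% hematocrit final) in Albumax-supplemented RPMI 1640.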
LmPK inh: LmPK (Leishmania mexicana) enzyme inhibition; Potency, µM (titrated, usually from 57.5 µM), for the others: at the top dose activity change, negative = inhibition, most hits filed as inhibitors; 290,000 compounds, 0.37% hits; purified LmPK, Kinase-Glo ATP luminescence, 1 h; Q27686; AID 1721; note: potency is the fitted concentration of half-maximal effect; % is set by controls: 0 for no effect and ±100 for the full control effect
Target sequence (Q27686 whole entry, looked up): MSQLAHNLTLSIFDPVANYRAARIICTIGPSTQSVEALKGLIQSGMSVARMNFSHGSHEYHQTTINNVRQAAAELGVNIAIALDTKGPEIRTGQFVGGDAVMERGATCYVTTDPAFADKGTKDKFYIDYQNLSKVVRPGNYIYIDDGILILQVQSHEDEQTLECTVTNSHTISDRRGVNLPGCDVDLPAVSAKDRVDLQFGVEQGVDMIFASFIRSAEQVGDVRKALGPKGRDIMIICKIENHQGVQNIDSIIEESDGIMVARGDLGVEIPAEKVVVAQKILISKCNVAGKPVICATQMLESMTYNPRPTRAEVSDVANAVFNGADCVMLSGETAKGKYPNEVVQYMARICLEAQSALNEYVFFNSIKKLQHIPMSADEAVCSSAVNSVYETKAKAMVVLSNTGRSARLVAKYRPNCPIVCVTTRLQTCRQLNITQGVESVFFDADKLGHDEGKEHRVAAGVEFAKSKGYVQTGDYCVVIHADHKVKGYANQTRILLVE
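Kinase-Glo luminescence read after 1 h RT reaction of 0.1 nM LmPK with 0.5 mM PEP and 0.1 mM ADP. Activity scaled between uninhibited and enzyme-free controls.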
Cycloheximide cs: affects cycloheximide protein synthesis inhibition readout, counter-screen. cell reporter, cycloheximide protein synthesis inhibition counterscreen. max response, %. 300,000 compounds, 12% hits. AID 2314; in the data active = max response mostly above about 13%, no sharp cut-off; inactive = mostly below about 14%; note: read at 38.3 µM for the half of the compounds with a filed dose; 0% is about no effect
Shiga inhibitor: inhibitors of Shiga toxin in Vero cells. inhibition, % at 38.7 µM. 290,000 compounds, 9.2% hits. AID 2315. Vero cells, Shiga toxin protein synthesis inhibition reporter; in the data active = inhibition mostly above about 28%, no sharp cut-off; inactive = mostly below about 43%; note: 0% is about no effect
Numbers without * were called inactive; ? = inconclusive; · = no result shown; [ ] = dose if it differs, or a comment. Most compounds without a hit are left out; they make up all but 22% or so of the library. Unless noted, calls come from the whole dose curve; as a rule, active = well fitted inhibition curve with a large enough effect; inconclusive = small, poorly fitted or top-dose-only effect, or another doubt; inactive = no such curve, though single readings can be large or run the other way.

SMILES | Pf growth 96h | Pf growth 48h | LmPK inh | Cycloheximide cs | Shiga inhibitor
CN(CC(=O)Nc1cccc(F)c1)CC(=O)Nc1cc(S(=O)(=O)N2CCOCC2)ccc1Cl | -2% | ? | · | · | ·
CC1CCCCC1n1c(-c2cccnc2)n[nH]c1=S (centres undefined) | -7% | 11% | 20µM* | -3 | -8
C=CCC(=O)N1CCCC(CNC(=O)c2ccc(-c3ccccc3)cc2)C1 (centres undefined) | 4% | -5% | 4% | 9 | 11
Cc1ccc(CC2C(=O)N(c3nc(C)cc(C)n3)C(=O)C2C)cc1 (centres undefined) | ? | 2% | 5% | -1 | 18
CN(C(=O)Nc1ccccc1)C1CCS(=O)(=O)C1 (centres undefined) | 2.3µM* | -6% | 0% | -2 | 8
COc1ccc(C(=O)NCCN2CCOCC2)cc1S(=O)(=O)Nc1ccc(C)cc1 | -23% | -3% | · | · | ·
COc1ccc2[nH]c3c(c2c1)CCC/C3=N\N | 77% | 40% | 2% | 9.7* | 8
COc1ccc(NC(=O)NNC(=O)COc2ccc3ccccc3c2)cc1 | -31% | 17% | 0% | -3 | -15
CCc1ccc2c(c1)C(c1ccc(N3CCOCC3)cc1)=NNC(c1ccncc1)=N2 | -6% | ? | -1% | 1 | -34
COc1ccc(-c2[nH]ncc2Oc2ccccc2OC)c(O)c1 | -13% | ? | -2% | -1 | -5
COCCn1c(=O)[nH]c2cc(C(=O)NCCc3ccc(S(N)(=O)=O)cc3)ccc2c1=O | -6% | 11% | 3% | -2 | 20
CN(C)S(=O)(=O)N1C(=O)c2ccccc2C1=O | 14% | 115% | 28µM* | -2 | -1
CCOc1ccc(C2=Nc3ccc(Br)cc3C(c3ccc(N4CCOCC4)cc3)=NN2)cc1 | ? | 10µM* | -1% | 44* | 56*
O=C(CCn1c(=O)c2ccccc2n(CC(=O)NCCC2=CCCCC2)c1=O)NCc1ccco1 | 0% | -25% | 1% | -2 | 7
C[C@H](NC(=O)OCc1ccccc1)C(=O)N[C@@H](Cc1c[nH]c2ccccc12)C(=O)O | ? | 19% | · | · | ·
C#CCOCCOCCOCCNc1nc(N2CCN(C(=O)CCCCCCCCCCNC(=O)[C@H](CO)n3cc(CCCSC)nn3)CC2)nc(N2CCN(C(=O)CCCCCCCCCCNC(=O)[C@H](CO)n3cc(CCCSC)nn3)CC2)n1 | 0.1µM* | 0.29µM* | · | · | ·
COC(=O)c1ccc(CN2CCCC(CO)(Cc3ccc(F)cc3F)C2)cc1 (centres undefined) | 40% | 2% | -3% | 2 | -3
CSc1nc(=NC(C)=O)ss1 | 5.2µM* | 10% | -5% | 33* | 68*
O=C(NCCS(=O)(=O)NCc1cccnc1)c1ccccc1 | 1% | 8% | · | · | ·
CCSc1nc2c(cnn2-c2ccccc2)c(=O)n1N | 106% | 285% | -14% | 46* | 50*
COc1cc(C2Nc3ccccc3C(=O)N2c2ccccc2)c(Br)cc1OCC(=O)O (centres undefined) | 4% | 3% | 3% | 12 | 24*
O=C(NCc1ccc(Cl)cc1)c1cc([N+](=O)[O-])ccc1Cl | 1% | -5% | -2% | -3 | 3
O=C1c2ccccc2C(=O)N1CCc1nc2ccccc2c(=O)n1-c1ccccn1 | ? | 13% | 3% | -2 | 10
Cc1ccc(C(=O)Nc2ccc(F)cc2)o1 | 71% | 34% | -23% | 20 | 32*
CC(C)c1ccc(-c2csc3nc[nH]c(=O)c23)cc1 | 54% | 48% | 13% | 24* | ·
SMILES | Pf growth 96h | Pf growth 48h | LmPK inh | Cycloheximide cs | Shiga inhibitor
CCC(=O)Nn1cnc2c(c1=O)C1(CCCCC1)Cc1ccccc1-2 | · | 11% | 1% | -5 | -18
CCOC(=O)Cn1cnc2c(nnn2-c2cccc(OC)c2)c1=O | 10% | 3% | 5% | 19 | 4
Cc1ccccc1OCCN1CCCC1 | -3% | 3% | -2% | -1 | -6
O=C(CCl)NCc1cc(-c2ccc(Cl)cc2)no1 | 2.9µM* | 2.1µM* | 1% | 16* | 29
CCc1cc(CNC(=O)c2ccc(OC3CCN(C(C)=O)CC3)c(OC)c2)on1 | 0% | -10% | 1% | 2 | 5
O=C(O)c1cc([N+](=O)[O-])cc2c1C=Cc1ccccc1O2 | -19% | 18% | -6% | -3 | -5
Cc1c(O)ccoc1=O | 69% | 22% | 5% | 1 | -9
COc1cc([N+](=O)[O-])c2nccnc2c1 | 9.3µM* | 17% | 10% | -3 | -14
O=S(=O)(Nc1cccc2cccnc12)c1ccc(S(=O)(=O)N2CCCC2)cc1 | ? | 10µM* | 11% | -1 | -14
Cn1cnnc1SCC(=O)Nc1ccc(OC(F)F)cc1 | -4% | 13µM* | -8% | 2 | 11
CC1(C)OC(=O)C(=Cc2ccc(-c3ccc(Cl)c(C(=O)O)c3)o2)C(=O)O1 | ? | 15µM* | 32% | 8 | -15
CN(C)C(=O)c1ccccc1NC(=O)Cc1cccc2ccccc12 | 6% | -5% | 1% | 0 | -8
NS(=O)(=O)c1ccc(N/C=C\C(=O)c2cccc3ccccc23)cc1 | ? | 3% | 1% | 21* | 10
CCc1cc2c(=O)n3c(nc2s1)-c1[nH]c2ccc(OC)cc2c1CC3 | 2.9µM* | 62% | 1% | 15* | 21
COc1ccccc1N(O)C1CC(=O)N(c2ccc(F)cc2)C1=O (centres undefined) | 43% | 9% | 1% | 32* | 61*
CCC1(CC)NC(=O)N(CC(=O)OCC(=O)Nc2cc(OC)ccc2OC)C1=O | 33% | -14% | · | · | ·
Cc1ccn(-c2cc(O)c(-n3ccc(C)n3)cc2O)n1 | 1% | 41% | -5% | 14* | 46
CSc1nc(NCc2ccco2)c2ccccc2n1 | -32% | · | -5% | -4 | 14
COc1ccccc1N1CCN(C2CCCN(C(=O)c3snnc3C)C2)CC1 (centres undefined) | 13µM* | 0% | -7% | -11 | -8
Cc1ccc(OCCC(=O)Nc2ccc(F)c(Cl)c2)cc1 | 15µM* | 7% | 0% | 1 | -4
O=C(O)CCC(=O)/C=C/c1ccccc1 | ? | 22% | 1% | -1 | 7
Cc1cc(=O)[nH]c(SCCOc2ccc(OC(C)C)cc2)n1 | 1% | 72% | -20% | 31* | 47*
Cn1ccnc1SCC(=O)Nc1ccc(Cl)cn1 | 191% | 59% | 3% | 23* | 31
O=C(NCc1ccc(F)cc1)c1cccnc1C(=O)O | -20% | -6%[0.00184 µM] | 0% | -5 | 2

Assay outcomes from PubChem BioAssay.
